Screening data (PubChem)
Hits are enriched below; roughly 2% of the tested compounds scored in any of these assays.
PG9 binder: binds the HIV-1 gp120 antibody PG9; TR-FRET gp120-PG9 antibody binding; inhibition, % at 6.7 µM; 0.43% of 360,000 active; in the data active = inhibition above about 8.5%
Rev-erbA mod: modulates human Rev-erb alpha binding to DNA | P20393 | Rev-erbα–FITC-DNA binding, fluorescence polarization, 90 min | activity, % at 10 µM | 0.79% of 370,000 active;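 active = activity above about 14%, limit read from the data; passing the limit was not always enough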
Granule exo inh: blocks lytic granule exocytosis; TALL-104 LAMP-1 surface exposure, flow cytometry; cells stimulated with thapsigargin and PMA; inhibition, % at 10 µM; 0.66% of 360,000 active;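 active = inhibition above about 55%, limit read from the data; inconclusive = no clear call, values can overlap the other calls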
ABCB6 inh 2: blocks the human ABCB6 transporter; fluorescence ratio to DMSO, % at 10 µM; Q9NP58; K562-ABCB6 porphyrin accumulation, flow cytometry, 1 h; active compounds read low; AID 602162; 0.19% of 360,000 active;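 active = fluorescence ratio to DMSO below 75%, the collection mean minus 3 SD; inconclusive = too few cells collected in the well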;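 also: signal is porphyrin accumulated inside mitochondria; lower ratio means ABCB6 inhibition with less porphyrin fluorescence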
VLA-4 inh: inhibition in a human VLA-4 binding assay; VLA-4 expressing cells, ligand binding flow cytometry; AID 2557; P13612; 0.2% of 330,000 active; inhibition, % (about 7 µM as worked out from the volumes in the protocol); in the data active = inhibition above about 50%
ABCB6 blocker 1: inhibitors of human ABC transporter ABCB6; shares compounds with ABCB6 inh 2; K562-ABCB6 porphyrin accumulation, flow cytometry, 1 h; active compounds read low; AID 602430; 700 tested, under 10 active; ratio response (% of DMSO), % at 10 µM;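 active = repeat-averaged ratio response below 75% of DMSO, the collection mean minus 3 SD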;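 also: median porphyrin fluorescence at 575 nm with 488 nm excitation from mitochondria; lower ratio means less porphyrin signal so ABCB6 inhibition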
Of the large screens only hits and unclear results are named; the others gave an inactive call (follow-up assays come after a bar, where shown).

COc1ccc(CCNC(=O)CCc2nc3sc4c(c3c(=O)[nH]2)CCCC4)cc1	none
NS(=O)(=O)c1ccc(NC(=O)CN2CCc3ccccc3C2)cc1	ABCB6 inh 2 73 | ABCB6 blocker 1 inactive
CC1CCCCN1C(=O)CCC(=O)Nc1nnc(C2CCCCC2)s1 (stereo not drawn)	Granule exo inh inconclusive, ABCB6 inh 2 20 | ABCB6 blocker 1 inactive
O=C(O)CC(Cc1ccccc1)c1ccc2c(c1)OCO2 (stereo not drawn)	none
Cc1ccc(/C=N/NC(=O)c2cc3c(ccc4ccccc43)o2)o1	none (no result: VLA-4 inh)
COC(=O)c1ccc2nc(-c3ccc(Cl)cc3)c(Cc3ccccc3)n2c1	none (no result: Granule exo inh, ABCB6 inh 2, VLA-4 inh)
Cc1ccccc1-c1cnc(C(O)c2cccc(C)c2C)[nH]1 (stereo not drawn)	ABCB6 inh 2 70 (no result: VLA-4 inh) | ABCB6 blocker 1 inactive
COc1ccccc1CC(=O)NNC(=O)CN(C)S(=O)(=O)c1ccc(Cl)cc1	none
N#Cc1c2n(c3c(=O)n(Cc4ccccc4)cnc13)CCCC2	ABCB6 inh 2 55 | ABCB6 blocker 1 inactive
COc1cc(/C=C(\C#N)C(=O)NCCc2ccccc2)cc(OC)c1O	none
COC(=O)CSc1nnc(-c2cccs2)o1	none (no result: PG9 binder, Granule exo inh, ABCB6 inh 2, VLA-4 inh)
Cc1cc(NC(=O)c2cc(C)on2)n(-c2ccccc2)n1	ABCB6 inh 2 72 (no result: VLA-4 inh) | ABCB6 blocker 1 inactive
COC(=O)[C@H](C(C)C)N(CCCc1cn(Cc2ccccc2)nn1)S(=O)(=O)c1ccccc1Br	none (no result: PG9 binder, Granule exo inh, ABCB6 inh 2, VLA-4 inh)
Cc1ccc(CN(C(=O)c2csnn2)C(C(=O)NC2CCCC2)c2ccco2)cc1 (stereo not drawn)	ABCB6 inh 2 73 | ABCB6 blocker 1 inactive
COc1ccc(S(=O)(=O)NC(=O)C2(C)CCN2C(=O)Cc2cccc3ccccc23)cc1 (stereo not drawn)	none (no result: VLA-4 inh) | ABCB6 blocker 1 inactive
CN(CCO)c1ccc2c(c1)Oc1ccccc1CN(Cc1cn(Cc3ccc(F)cc3)nn1)S2(=O)=O	none (no result: PG9 binder, Granule exo inh, ABCB6 inh 2, VLA-4 inh)
COc1ccc(NC(=O)c2cccc(S(=O)(=O)N3CCCCC3)c2)c(OC)c1	ABCB6 inh 2 13 | ABCB6 blocker 1 inactive
Nc1nonc1-n1nncc1-c1ccccc1	ABCB6 inh 2 6.0 | ABCB6 blocker 1 inactive
CCCC[C@H]1C2CC(OC(=O)NCCCC(=O)OCC)C(C2)[C@H]2CCCCN21 (stereo partly drawn)	none (no result: PG9 binder, Granule exo inh, ABCB6 inh 2, VLA-4 inh)
Cn1nc(-c2ccccc2)c(CO)c1Oc1ccc(F)cc1	ABCB6 inh 2 69 | ABCB6 blocker 1 inactive
Cc1cc(C(=O)NCCN2CCOCC2)c2ccccc2n1	ABCB6 inh 2 74 | ABCB6 blocker 1 inactive
CC1(C(=O)NS(=O)(=O)c2ccc(C#N)cc2)CCN1C(=O)Cc1cccc2ccccc12 (stereo not drawn)	ABCB6 inh 2 65 (no result: VLA-4 inh) | ABCB6 blocker 1 inactive
Clc1cc(Sc2ccc(Br)cc2)nnc1-c1ccccc1	ABCB6 inh 2 74 | ABCB6 blocker 1 inactive
CCC(=O)N1CCc2cc(Br)c(S(=O)(=O)NCCCN(C)Cc3ccccc3)cc21	none (no result: PG9 binder, Granule exo inh, ABCB6 inh 2, VLA-4 inh)
CC(C)[N+]1(C)C2CC[C@@H]1CC(OC(=O)C(CO)c1ccccc1)C2 (stereo partly drawn)	none (no result: PG9 binder, Granule exo inh, ABCB6 inh 2, VLA-4 inh)
COC(=O)c1cc(-c2cc3ccccc3o2)c(=O)n2c1CCC2	none (no result: PG9 binder, Granule exo inh, ABCB6 inh 2, VLA-4 inh)
CCCC(C(=O)NC1CCCC1)N(Cc1ccccc1)C(=O)c1snc(C(N)=O)c1N (stereo not drawn)	ABCB6 inh 2 67 | ABCB6 blocker 1 inactive
CCOC(=O)c1csc(NC(=O)C2CCCN(S(=O)(=O)c3ccc(C)cc3)C2)n1 (stereo not drawn)	none (no result: PG9 binder, Granule exo inh, ABCB6 inh 2, VLA-4 inh)
C=CCN1C(=O)[C@H](CC(=O)NCc2cccc3ccccc23)[C@@]2(C(=O)OCC)CCCC=C12	none (no result: PG9 binder, Granule exo inh, ABCB6 inh 2, VLA-4 inh)
O=C(COC(=O)c1c(F)cccc1Cl)NC1CCCC1	none
Cc1ccc(Cn2cc(CN3[C@@H](CC(C)C)COc4cc(Br)ccc4S3(=O)=O)nn2)cc1	none (no result: PG9 binder, Granule exo inh, ABCB6 inh 2, VLA-4 inh)
O=C(NCc1n[nH]c(=S)n1-c1cccc(Cl)c1)c1ccc(S(=O)(=O)N2CCCC2)cc1	ABCB6 inh 2 33 | ABCB6 blocker 1 inactive
CCOc1ccc(S(=O)(=O)N2CCCCC2)cc1NC(=O)c1cccnc1OCC	none
O=C(NCCN1CCCC1)c1ccccc1Cl	none
C/C=C/c1ccc([C@@H]2[C@H](CO)N(S(C)(=O)=O)[C@H]2CN(C)C(=O)CC)cc1	none (no result: PG9 binder, Granule exo inh, ABCB6 inh 2, VLA-4 inh)
CCC(=O)c1cn(CC(=O)Nc2ccc(F)cc2)c2ccccc12	none (no result: VLA-4 inh)
CC(Oc1ccc(Cl)cc1Cl)c1ccnc2nc(N3CCOCC3)nn12 (stereo not drawn)	ABCB6 inh 2 74 | ABCB6 blocker 1 inactive
Cc1ccc(C(=O)Nc2nnc(S(=O)(=O)N3CCN(c4ccc(F)cc4)CC3)s2)cc1	none
COc1ccc(-c2cc3ccc(OCC(C)=O)cc3oc2=O)cc1	none
CC(C)C[C@H]1CNC(=O)C(=O)N1C[C@@H]1CCCN1C[C@H](Cc1ccccc1)N1C[C@H](CC(C)C)N(CC2CCCCC2)C(=O)C1=O	none (no result: Granule exo inh, ABCB6 inh 2, VLA-4 inh)
CC1CCCCC1NC(=O)c1cc2c(s1)CS(=O)(=O)C2 (stereo not drawn)	ABCB6 inh 2 71 | ABCB6 blocker 1 inactive
O=C(CN1CCc2ccccc2C1)Nc1ccc(F)cc1	none
CCCCn1cnc2c(cnn2-c2ccc(Cl)cc2)c1=O	ABCB6 inh 2 62 | ABCB6 blocker 1 inactive
Cc1cc(NC(=O)CSc2nnnn2-c2ccc(C)c(Cl)c2)no1	ABCB6 inh 2 72 | ABCB6 blocker 1 inactive
COC(=O)[C@]12C[C@H](CC(=O)NCCc3ccccc3OC)C(=O)N(Cc3ccc4c(c3)OCO4)C1=C[C@H](C(C)C)O[C@@H]2C1CC1	none (no result: PG9 binder, Granule exo inh, ABCB6 inh 2, VLA-4 inh)
COc1ccccc1CNC(=O)COC(=O)COc1ccccc1F	ABCB6 inh 2 74 | ABCB6 blocker 1 inactive
CC(=O)c1c(C)oc2ccc(NS(=O)(=O)c3ccc(F)cc3C)cc12	ABCB6 inh 2 73 | ABCB6 blocker 1 inactive
CC(C)CC(=O)OCC(=O)Nc1ccccc1Sc1ccccc1	ABCB6 inh 2 74 | ABCB6 blocker 1 inactive
CCCCn1c(C(C)O)nc2ccccc21 (stereo not drawn)	none
CCOCCn1c(N2CCN(c3ccc(OC)cc3)CC2)nc2c1c(=O)[nH]c(=O)n2C	ABCB6 inh 2 72 | ABCB6 blocker 1 inactive
Cc1cc(C)cc(N(C(=O)c2csnn2)C(C(=O)NC2CCCC2)c2cccnc2)c1 (stereo not drawn)	ABCB6 inh 2 74 | ABCB6 blocker 1 inactive
COc1cc2c(C(=O)N(C)c3ccc(F)cc3)cn(C)c(=O)c2cc1OC	ABCB6 inh 2 14 | ABCB6 blocker 1 inactive
COc1ccccc1-c1cc2nc(NCCOc3ccccc3)ccn2n1	ABCB6 inh 2 61 (no result: VLA-4 inh) | ABCB6 blocker 1 inactive
CCOC(=O)c1cc2c(N)c(C(=O)c3cc(C#N)c(SC)nc3C)sc2nc1C	ABCB6 inh 2 72 | ABCB6 blocker 1 inactive
CCOC(=O)c1[nH]c2ccccc2c1NC(=O)CC	none
COC(=O)[C@]12C[C@H](CC(=O)N3CCCCC3)C(=O)N(Cc3cccc4ccccc34)C1=C[C@H](COCc1ccccc1)O[C@@H]2C	none (no result: PG9 binder, Granule exo inh, ABCB6 inh 2, VLA-4 inh)
CCCCN1CCS(=O)(=O)N(Cc2cn(Cc3ccccc3Br)nn2)C(C(=O)OC)C1 (stereo not drawn)	none (no result: PG9 binder, Granule exo inh, ABCB6 inh 2, VLA-4 inh)
CCOC(=O)C1(C(=O)OCC)CCN(S(=O)(=O)c2ccccc2)CC1	none (no result: VLA-4 inh) | ABCB6 blocker 1 inactive
O=C1CCCc2nc(N3CCc4ccccc43)ncc21	none
CCOC(=O)C1CCN(S(=O)(=O)c2ccc(OCC(=O)OC)cc2)CC1	none | ABCB6 blocker 1 inactive
COC(=O)C12C=C3CC(C4CC4)=C3C(=O)N1Cc1[nH]c3ccccc3c1C2 (stereo not drawn)	none (no result: PG9 binder, Granule exo inh, ABCB6 inh 2, VLA-4 inh)
